This note sets out measurements from the supplement of paper PMC10849652.

The full data set covers some 7,900 targets. This sample favours those with a hit. About 0.6% of all pairs of compound and target were hits.

Chain of UniProt Q92536 (Q92536 whole entry, looked up): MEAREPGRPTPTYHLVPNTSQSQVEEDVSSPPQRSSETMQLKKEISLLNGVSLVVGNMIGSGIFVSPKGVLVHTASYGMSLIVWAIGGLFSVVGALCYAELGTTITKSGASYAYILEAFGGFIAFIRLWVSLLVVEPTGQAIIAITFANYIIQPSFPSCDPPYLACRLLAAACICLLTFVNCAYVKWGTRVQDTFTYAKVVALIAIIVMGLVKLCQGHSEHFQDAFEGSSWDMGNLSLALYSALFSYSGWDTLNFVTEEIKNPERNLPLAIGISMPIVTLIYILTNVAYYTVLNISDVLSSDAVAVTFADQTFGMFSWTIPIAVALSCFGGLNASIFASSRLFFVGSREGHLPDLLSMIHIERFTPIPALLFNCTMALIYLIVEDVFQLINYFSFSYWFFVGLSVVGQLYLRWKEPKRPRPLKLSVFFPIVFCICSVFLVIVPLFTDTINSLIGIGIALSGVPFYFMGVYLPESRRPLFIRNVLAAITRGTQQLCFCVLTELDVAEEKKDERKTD
Chain of UniProt Q8NEF9 (Q8NEF9 whole entry, looked up): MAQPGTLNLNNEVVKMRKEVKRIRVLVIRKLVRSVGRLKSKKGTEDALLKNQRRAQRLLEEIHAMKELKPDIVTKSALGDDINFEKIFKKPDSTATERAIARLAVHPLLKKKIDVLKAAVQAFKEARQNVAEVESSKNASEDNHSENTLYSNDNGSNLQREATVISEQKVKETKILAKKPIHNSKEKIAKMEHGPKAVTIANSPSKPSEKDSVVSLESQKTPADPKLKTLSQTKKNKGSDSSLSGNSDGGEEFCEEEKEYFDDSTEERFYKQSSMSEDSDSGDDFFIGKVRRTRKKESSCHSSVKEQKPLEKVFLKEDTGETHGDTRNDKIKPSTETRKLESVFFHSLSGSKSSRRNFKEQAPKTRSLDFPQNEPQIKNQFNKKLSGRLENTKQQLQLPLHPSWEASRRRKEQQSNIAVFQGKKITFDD
Chain of UniProt Q16594 (Q16594 whole entry, looked up): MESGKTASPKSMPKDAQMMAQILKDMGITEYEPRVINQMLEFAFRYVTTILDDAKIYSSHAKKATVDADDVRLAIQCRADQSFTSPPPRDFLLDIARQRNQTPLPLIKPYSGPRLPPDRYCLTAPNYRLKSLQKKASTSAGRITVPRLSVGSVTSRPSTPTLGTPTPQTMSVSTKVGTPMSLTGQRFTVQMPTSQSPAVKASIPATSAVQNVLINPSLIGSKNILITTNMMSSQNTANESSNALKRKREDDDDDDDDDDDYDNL
Chain of UniProt Q96CQ1 (Q96CQ1 whole entry, looked up): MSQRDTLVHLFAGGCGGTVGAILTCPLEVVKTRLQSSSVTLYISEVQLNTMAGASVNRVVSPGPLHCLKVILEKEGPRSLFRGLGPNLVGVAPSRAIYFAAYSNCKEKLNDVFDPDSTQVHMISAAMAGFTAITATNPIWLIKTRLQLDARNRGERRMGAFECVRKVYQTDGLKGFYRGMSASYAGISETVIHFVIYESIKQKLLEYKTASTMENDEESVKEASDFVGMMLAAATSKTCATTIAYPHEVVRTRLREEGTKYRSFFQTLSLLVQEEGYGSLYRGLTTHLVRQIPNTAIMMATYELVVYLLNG
Chain of UniProt Q5T5C0 (Q5T5C0 whole entry, looked up): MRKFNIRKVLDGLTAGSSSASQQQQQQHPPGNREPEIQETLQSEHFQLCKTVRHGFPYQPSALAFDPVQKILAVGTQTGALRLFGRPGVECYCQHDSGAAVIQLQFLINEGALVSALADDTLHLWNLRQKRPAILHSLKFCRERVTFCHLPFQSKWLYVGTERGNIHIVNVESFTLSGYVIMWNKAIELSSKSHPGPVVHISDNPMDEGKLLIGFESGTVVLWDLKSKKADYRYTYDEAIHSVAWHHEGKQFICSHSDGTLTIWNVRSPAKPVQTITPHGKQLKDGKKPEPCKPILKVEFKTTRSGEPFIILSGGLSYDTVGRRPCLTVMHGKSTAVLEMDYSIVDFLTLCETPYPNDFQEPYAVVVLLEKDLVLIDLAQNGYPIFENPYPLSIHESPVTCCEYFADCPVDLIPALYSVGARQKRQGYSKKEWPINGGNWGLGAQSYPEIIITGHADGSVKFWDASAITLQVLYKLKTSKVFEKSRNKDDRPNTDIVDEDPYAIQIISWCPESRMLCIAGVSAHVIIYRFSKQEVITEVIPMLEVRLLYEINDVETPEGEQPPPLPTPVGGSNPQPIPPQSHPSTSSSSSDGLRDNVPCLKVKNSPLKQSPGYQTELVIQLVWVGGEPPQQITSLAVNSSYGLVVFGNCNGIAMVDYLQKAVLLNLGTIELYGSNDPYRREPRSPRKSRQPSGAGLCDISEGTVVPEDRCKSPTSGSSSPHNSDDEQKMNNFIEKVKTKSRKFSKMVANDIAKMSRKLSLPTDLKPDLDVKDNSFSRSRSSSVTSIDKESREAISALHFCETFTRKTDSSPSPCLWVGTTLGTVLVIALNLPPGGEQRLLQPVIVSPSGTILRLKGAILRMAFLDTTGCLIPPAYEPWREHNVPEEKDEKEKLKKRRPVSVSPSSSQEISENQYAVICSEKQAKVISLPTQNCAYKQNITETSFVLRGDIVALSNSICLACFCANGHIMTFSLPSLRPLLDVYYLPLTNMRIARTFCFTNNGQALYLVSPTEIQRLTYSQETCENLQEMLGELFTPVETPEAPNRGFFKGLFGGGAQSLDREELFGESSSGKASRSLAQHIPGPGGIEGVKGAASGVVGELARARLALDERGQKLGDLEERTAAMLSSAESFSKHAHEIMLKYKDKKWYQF
Chain of UniProt Q15526 (Q15526 whole entry, looked up): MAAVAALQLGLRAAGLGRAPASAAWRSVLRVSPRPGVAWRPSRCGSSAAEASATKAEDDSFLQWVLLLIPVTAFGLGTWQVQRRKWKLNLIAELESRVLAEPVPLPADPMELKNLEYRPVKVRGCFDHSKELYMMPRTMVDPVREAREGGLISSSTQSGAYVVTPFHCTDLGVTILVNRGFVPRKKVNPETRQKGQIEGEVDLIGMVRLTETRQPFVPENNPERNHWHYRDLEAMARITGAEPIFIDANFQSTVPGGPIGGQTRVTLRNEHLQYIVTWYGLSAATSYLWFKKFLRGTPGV
Chain of UniProt Q9Y5W9 (Q9Y5W9 whole entry, looked up): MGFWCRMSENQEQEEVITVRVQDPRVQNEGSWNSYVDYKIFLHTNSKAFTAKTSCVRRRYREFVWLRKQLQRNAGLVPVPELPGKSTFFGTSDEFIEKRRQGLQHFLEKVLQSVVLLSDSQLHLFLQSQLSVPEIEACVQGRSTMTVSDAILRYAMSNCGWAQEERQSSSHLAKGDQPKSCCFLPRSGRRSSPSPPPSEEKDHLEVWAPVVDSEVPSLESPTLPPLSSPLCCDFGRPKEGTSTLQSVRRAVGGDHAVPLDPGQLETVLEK
Chain of UniProt Q8IWZ8 (Q8IWZ8 whole entry, looked up): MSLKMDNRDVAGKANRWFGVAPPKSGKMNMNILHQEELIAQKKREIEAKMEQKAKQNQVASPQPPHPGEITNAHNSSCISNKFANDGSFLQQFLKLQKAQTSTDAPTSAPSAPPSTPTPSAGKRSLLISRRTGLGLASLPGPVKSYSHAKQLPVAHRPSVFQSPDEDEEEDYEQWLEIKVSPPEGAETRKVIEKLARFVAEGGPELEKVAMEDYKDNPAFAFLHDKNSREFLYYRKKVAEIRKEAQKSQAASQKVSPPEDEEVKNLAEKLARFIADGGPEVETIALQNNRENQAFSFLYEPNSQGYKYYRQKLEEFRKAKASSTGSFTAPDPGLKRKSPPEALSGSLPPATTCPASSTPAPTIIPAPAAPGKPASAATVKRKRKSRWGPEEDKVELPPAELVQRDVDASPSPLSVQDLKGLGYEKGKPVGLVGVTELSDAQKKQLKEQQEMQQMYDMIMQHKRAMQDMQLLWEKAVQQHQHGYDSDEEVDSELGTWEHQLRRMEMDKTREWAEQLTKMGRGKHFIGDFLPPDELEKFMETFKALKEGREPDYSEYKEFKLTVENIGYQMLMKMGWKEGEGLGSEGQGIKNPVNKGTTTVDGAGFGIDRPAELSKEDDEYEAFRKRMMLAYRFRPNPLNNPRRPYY
Chain of UniProt Q7L7X3 (Q7L7X3 whole entry, looked up): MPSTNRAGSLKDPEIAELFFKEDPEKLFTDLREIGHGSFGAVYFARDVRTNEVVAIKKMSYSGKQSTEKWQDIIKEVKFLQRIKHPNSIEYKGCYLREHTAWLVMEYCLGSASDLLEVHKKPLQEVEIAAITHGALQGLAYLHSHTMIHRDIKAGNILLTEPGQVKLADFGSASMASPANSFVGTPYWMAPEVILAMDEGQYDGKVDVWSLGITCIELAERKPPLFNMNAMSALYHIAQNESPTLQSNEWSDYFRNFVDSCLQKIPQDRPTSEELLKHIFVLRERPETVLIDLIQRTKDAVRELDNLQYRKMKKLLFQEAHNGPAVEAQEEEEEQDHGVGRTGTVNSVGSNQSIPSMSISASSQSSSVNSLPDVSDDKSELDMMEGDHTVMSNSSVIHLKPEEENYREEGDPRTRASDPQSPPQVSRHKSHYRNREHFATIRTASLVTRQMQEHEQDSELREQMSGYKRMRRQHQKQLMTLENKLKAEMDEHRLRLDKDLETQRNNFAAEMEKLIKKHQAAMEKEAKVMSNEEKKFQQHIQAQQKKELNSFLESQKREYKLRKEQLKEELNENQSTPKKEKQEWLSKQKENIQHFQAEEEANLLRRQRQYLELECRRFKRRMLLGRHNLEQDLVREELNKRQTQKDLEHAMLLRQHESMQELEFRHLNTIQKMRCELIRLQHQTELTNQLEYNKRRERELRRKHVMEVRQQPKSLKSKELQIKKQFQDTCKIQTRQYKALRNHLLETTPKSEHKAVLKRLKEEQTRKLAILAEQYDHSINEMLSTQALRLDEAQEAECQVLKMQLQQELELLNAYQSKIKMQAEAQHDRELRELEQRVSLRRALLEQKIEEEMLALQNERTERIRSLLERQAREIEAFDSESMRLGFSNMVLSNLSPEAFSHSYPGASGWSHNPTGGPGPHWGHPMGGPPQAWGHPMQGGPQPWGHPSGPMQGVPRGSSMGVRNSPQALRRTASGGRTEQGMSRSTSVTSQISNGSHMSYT
Chain of UniProt P63165 (P63165 whole entry, looked up): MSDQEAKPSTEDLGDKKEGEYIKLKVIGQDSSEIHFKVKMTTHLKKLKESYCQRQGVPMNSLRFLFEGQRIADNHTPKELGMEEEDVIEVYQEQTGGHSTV

Compound in one experiment: CS(=O)(=O)CCNCc1ccc(-c2ccc3ncnc(Nc4ccc(OCc5cccc(F)c5)c(Cl)c4)c3c2)o1 [lapatinib]
In words: log2 fold change, soluble protein after heating vs DMSO (PISA); higher = thermal stabilisation; K562 cells, 10 uM, 30 min; active = over 0.2 and 3.5 SD of the protein, either way, in both replicates (recomputed). Put shortly:
(§1)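 K562 cells at 2×10^6 cells/mL were treated with 10 μM compound for 30 min. Aliquots were heated for 3 min across 48°C-58°C, pooled, and extracted in PBS with 0.5% NP-40 at 4°C; soluble protein was the supernatant after 21,000xg for 90 min. Soluble protein was quantified by TMTpro 16plex LC-MS/MS with channel sums equalised, and reported as log2 fold change in thermal stability against DMSO controls, with values from duplicates.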
Turning to STK39 (UniProt Q9UEW8), the log2 fold change is -0.002 (inactive).
In the case of TAF9 (UniProt Q16594), the log2 fold change is -0.028 (inactive).
As for SUPT16H (UniProt Q9Y5B9), the log2 fold change was 0.035 (inactive).
For the target SRFBP1 (UniProt Q8NEF9), the log2 fold change was 0.13 (inactive).
On the same count and under the same terms, next, SLC9A6 isoform 2 (UniProt Q92581): 0.003 (inactive); SNX11 (UniProt Q9Y5W9): 0.014 (inactive); SREK1 isoform 2 (UniProt Q8WXA9): 0.108 (inactive).
As for SMAD2 (UniProt Q15796), the log2 fold change was 0.043 (inactive).
On the same count and under the same terms, the result for TBC1D5 isoform 2 (UniProt Q92609) reads -0.062 (inactive); that for SLC25A36 (UniProt Q96CQ1), 0.107 (inactive).
In the case of SLC7A6 (UniProt Q92536), the log2 fold change is 0.033 (inactive).
In the case of SUGP1 (UniProt Q8IWZ8), the log2 fold change is -0.046 (inactive).
With TAOK1 (UniProt Q7L7X3), the log2 fold change is 0.014 (inactive).
Still for that read-out and setting: next, STXBP5 (UniProt Q5T5C0): 0.023 (inactive); SURF1 (UniProt Q15526): 0.058 (inactive).

Compound in the next experiment: CS(=O)(=O)N1CCN(Cc2cc3nc(-c4cccc5[nH]ncc45)nc(N4CCOCC4)c3s2)CC1 [pictilisib]
The experiment is described as above. Put shortly:
as §1
Turning to SNRNP27 (UniProt Q8WVK2), the log2 fold change was -0.009 (inactive).
On the same count and under the same terms, next, SRP68 (UniProt Q9UHB9): -0.054 (inactive); SP3 (UniProt Q02447): 0.041 (inactive).
In the case of TLK2 isoform 2 (UniProt Q86UE8), the log2 fold change is -0.071 (inactive).
On the same count and under the same terms, next, STAT6 (UniProt P42226): -0.13 (inactive).
Still for that read-out and setting: next, SLC38A9 (UniProt Q8NBW4): -0.027 (inactive); STAM2 (UniProt O75886): 0.055 (inactive).
The same measure, in the same setting: the result for SLC30A7 (UniProt Q8NEW0) reads 0.028 (inactive).
On to STARD7 (UniProt Q9NQZ5), for which the log2 fold change was 0.01 (inactive).
Regarding SUMO1 (UniProt P63165), the log2 fold change is 0.006 (inactive).
On the same count and under the same terms, next, STAT5A (UniProt P42229): -0.096 (inactive); SRPRA (UniProt P08240): -0.012 (inactive).
For the target TBC1D15 isoform 3 (UniProt Q8TC07), the log2 fold change was -0.009 (inactive).
Turning to TFRC (UniProt P02786), the log2 fold change was 0.048 (inactive).
On to SRSF7 (UniProt Q16629), for which the log2 fold change was -0.003 (inactive).
Regarding TAMM41 isoform 3 (UniProt Q96BW9), the log2 fold change is 0.027 (inactive).
Regarding STK38 (UniProt Q15208), the log2 fold change was 0.146 (inactive).
Same read-out and setting: next, SLC6A6 (UniProt P31641): 0.072 (inactive); TBC1D23 (UniProt Q9NUY8): -0.067 (inactive); SMAD9 (UniProt O15198): 0.148 (inactive).
Still for that read-out and setting: next, SRSF3 (UniProt P84103): -0.018 (inactive); TBCD (UniProt Q9BTW9): 0.04 (inactive); TECR (UniProt Q9NZ01): -0.102 (inactive).
Turning to STK39 (UniProt Q9UEW8), the log2 fold change was 0.107 (inactive).
Turning to TAF9 (UniProt Q16594), the log2 fold change was -0.017 (inactive).
Take SUPT16H (UniProt Q9Y5B9): the log2 fold change was 0.011 (inactive).
The same measure, in the same setting: the result for SRFBP1 (UniProt Q8NEF9) reads -0.065 (inactive); that for SLC9A6 isoform 2 (UniProt Q92581), 0.129 (inactive).
Take SNX11 (UniProt Q9Y5W9): the log2 fold change was -0.173 (inactive).
Still for that read-out and setting: next, SREK1 isoform 2 (UniProt Q8WXA9): -0.001 (inactive).
As for SMAD2 (UniProt Q15796), the log2 fold change is 0.102 (inactive).
Still for that read-out and setting: the result for TBC1D5 isoform 2 (UniProt Q92609) reads -0.091 (inactive); that for SLC25A36 (UniProt Q96CQ1), 0.052 (inactive); that for SLC7A6 (UniProt Q92536), 0.048 (inactive).
For SUGP1 (UniProt Q8IWZ8), the log2 fold change was 0.032 (inactive).
In the case of TAOK1 (UniProt Q7L7X3), the log2 fold change was -0.043 (inactive).
For STXBP5 (UniProt Q5T5C0), the log2 fold change is -0.038 (inactive).
With SURF1 (UniProt Q15526), the log2 fold change was 0.051 (inactive).

Compound in a further experiment: CS(=O)(=O)c1ccc(-c2cnc(N)c(C(=O)Nc3ccccc3)n2)cc1
Described as above. The procedure, abridged:
as §1
Take SNRNP27 (UniProt Q8WVK2): the log2 fold change was 0.002 (inactive).
Same read-out and setting: the result for SRP68 (UniProt Q9UHB9) reads 0.004 (inactive); that for SP3 (UniProt Q02447), -0.005 (inactive); that for TLK2 isoform 2 (UniProt Q86UE8), -0.063 (inactive).
Same read-out and setting: next, STAT6 (UniProt P42226): -0.083 (inactive); SLC38A9 (UniProt Q8NBW4): 0.165 (inactive); STAM2 (UniProt O75886): 0.114 (inactive).
On to SLC30A7 (UniProt Q8NEW0), for which the log2 fold change was -0.01 (inactive).
Still for that read-out and setting: the result for STARD7 (UniProt Q9NQZ5) reads 0.023 (inactive).
With SUMO1 (UniProt P63165), the log2 fold change was -0.125 (inactive).
STAT5A (UniProt P42229): the log2 fold change is 0.02 (inactive).
SRPRA (UniProt P08240): the log2 fold change was 0.066 (inactive).
As to TBC1D15 isoform 3 (UniProt Q8TC07), the log2 fold change was -0.012 (inactive).
On the same count and under the same terms, next, TFRC (UniProt P02786): 0.026 (inactive); SRSF7 (UniProt Q16629): -0.096 (inactive); TAMM41 isoform 3 (UniProt Q96BW9): 0.064 (inactive).
Still for that read-out and setting: next, STK38 (UniProt Q15208): 0.081 (inactive); SLC6A6 (UniProt P31641): 0.021 (inactive); TBC1D23 (UniProt Q9NUY8): -0.026 (inactive).
Still for that read-out and setting: next, SMAD9 (UniProt O15198): 0.016 (inactive); SRSF3 (UniProt P84103): -0.081 (inactive).
On to TBCD (UniProt Q9BTW9), for which the log2 fold change was -0.069 (inactive).
Still for that read-out and setting: the result for TECR (UniProt Q9NZ01) reads -0.002 (inactive).
With STK39 (UniProt Q9UEW8), the log2 fold change was 0.109 (inactive).
On the same count and under the same terms, next, TAF9 (UniProt Q16594): -0.029 (inactive).
Same read-out and setting: the result for SUPT16H (UniProt Q9Y5B9) reads 0.138 (inactive).
In the case of SRFBP1 (UniProt Q8NEF9), the log2 fold change is -0.053 (inactive).
As to SLC9A6 isoform 2 (UniProt Q92581), the log2 fold change is 0.028 (inactive).
The same measure, in the same setting: next, SNX11 (UniProt Q9Y5W9): -0.062 (inactive); SREK1 isoform 2 (UniProt Q8WXA9): 0.317 (inactive); SMAD2 (UniProt Q15796): 0.132 (inactive).
With TBC1D5 isoform 2 (UniProt Q92609), the log2 fold change is 0 (inactive).
Consider SLC25A36 (UniProt Q96CQ1), for which the log2 fold change is 0.016 (inactive).
As to SLC7A6 (UniProt Q92536), the log2 fold change was -0.011 (inactive).
SUGP1 (UniProt Q8IWZ8): the log2 fold change was 0.021 (inactive).
Same read-out and setting: the result for TAOK1 (UniProt Q7L7X3) reads -0.002 (inactive); that for STXBP5 (UniProt Q5T5C0), -0.021 (inactive).
Same read-out and setting: next, SURF1 (UniProt Q15526): -0.001 (inactive).
